EBV LMP1 NFkB – inhibitors of Epstein-Barr LMP1-induced NF-kappaB reporter; LMP1-induced NF-kappaB luciferase reporter cells, luminescence; inhibition, % at 12.5 µM; hit rate 0.69% among 350,000; AID 504558; in the data active = inhibition above about 41%;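 also: 0% = neutral control wells and 100% = reference inhibitor control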
Shn3 inh set2 – Schnurri-3 reporter inhibition in Clone20 osteoblasts. Clone20 osteoblast Shn3 3'UTR firefly luciferase, 24 h. inhibition, % at 12.5 µM. hit rate 0.52% among 360,000. AID 588674;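 active = mean inhibition of at least 75% with every replicate also reaching 75%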;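 also: 0% = median of neutral control wells and 100% = pilot-screen positive control compound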
HIF-2a inh – inhibitors of HIF-2a | inhibition, % at 18.8 µM | AID 624352 | 786-0 RCC cells HIF-2a reporter, luciferase luminescence, overnight | hit rate 0.72% among 360,000;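 active = inhibition of the luminescence signal of 40% or more relative to plate controls, in a single-dose primary screen at 18.75 µM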
Peg3 promoter – inhibitors of Peg3 promoter; hit rate 1.7% among 360,000; inhibition, % at 20 µM; HeLa PEG-Prom luciferase reporter, luminescence, overnight;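 active = inhibition of at least 50% at 20 µM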
KKLEB cytotox – counter-screen for CF NF-kB inhibitors: cytotoxicity; hit rate 0.36% among 360,000; KKLEB CF airway cells viability, ATPlite luminescence, overnight; stronger effect = lower value; cells stimulated with P. aeruginosa culture filtrate; AID 602141; activity change (cytotoxicity), % at 5 µM;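 active = corrected activity change at or below -50% at 5 µM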
CF NFkB block – blocks PAF-induced NF-kB reporter in cystic fibrosis cells; KKLEB NF-kB-GFP reporter, GFP fluorescence overnight; inhibition, % at 5 µM; hit rate 0.86% among 360,000; AID 588850;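 active = at least 50% inhibition at 5 µM, scaled per plate between neutral and stimulator controls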;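 also: PAF is a Pseudomonas aeruginosa culture filtrate used as stimulus; plate controls were PAF-stimulated DMSO wells for no effect and unstimulated DMSO wells for full effect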
Mdm2-MdmX confirm – Mdm2/MdmX (human) interaction inhibition, confirmed; shares compounds with HIF-2a inh; SaOS-2 split-luciferase Mdm2/MdmX complementation, luminescence; inhibition, % at 8 µM; hit rate 99% among 740;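 active = mean inhibition of the luminescence signal across two replicates at or above 26 percent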
HIF-2a conf – HIF-2a inhibition, single concentration confirmation; AID 651580; inhibition, % at 18.8 µM; hit rate 56% among 1,800; 786-0 RCC cells, HIF-2a luciferase reporter luminescence, overnight; shares compounds with HIF-2a inh;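 active = mean inhibition across four replicates of at least 40 percent at the single tested concentration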
HIF-1a cs – HIF-1a inhibition counter-screen for HIF-2a hits | shares compounds with HIF-2a inh | MiaPaCa-2 HIF-1a luciferase reporter, desferoxamine, overnight | inhibition, % at 18.8 µM | hit rate 72% among 1,800;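 active = mean inhibition of the reporter signal across four replicates at the single tested dose of 50% or more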
Active calls of the source: *; u = inconclusive; x = no result given. Hits are enriched below; roughly 2.9% of the tested compounds scored in any of these assays.

SMILES	EBV LMP1 NFkB	Shn3 inh set2	HIF-2a inh	Peg3 promoter	KKLEB cytotox	CF NFkB block	Mdm2-MdmX confirm	HIF-2a conf	HIF-1a cs
CCN(Cc1ccc(OC)c(F)c1)C(=O)/C=C/c1ccc(S(=O)(=O)N2CCOCC2)cc1	1	10	12	16	-4	-14	x	x	x
O=[N+]([O-])c1ccc(Sc2cccc3cccnc23)c([N+](=O)[O-])c1	-98	93*	17	97*	-6	-22	83*	x	x
COc1ccc(-n2ncc(Cl)c(Cl)c2=O)cc1	x	98*	95*	105*	-78*	89*	102*	96*	107*
Cc1ccc(NC(=O)/C(C#N)=C/c2cn(CC(=O)NCc3ccco3)c3ccccc23)cc1C	-23	9	8	36	1	18	x	x	x
Cc1ccc(CC#N)c(-c2c(CC#N)ccc(C)c2C)c1C	-1	-6	19	15	4	23	x	x	x
COC(=O)CCCNC(=O)CCc1nnc(-c2ccc(-c3ccccc3)cc2)o1	8	22	48*	-90	12	-18	x	52*	26
O=C1Nc2c(Cl)cc(Cl)cc2C1=O	-14	-55	18	10	-11	35	x	x	x
CC(=O)Cn1ncc(Br)c(Br)c1=O	-20	97*	97*	98*	-83*	96*	x	95*	105*
CC(Oc1ccc(Cl)cc1)c1ccnc(N)n1 (stereo unspecified)	-5	-13	4	6	2	-14	x	x	x
COc1ccc(NS(=O)(=O)c2cccc(C(=O)N3CCC3)c2)cc1	0	4	8	11	3	18	x	x	x
C[C@@H](N)C(=O)N[C@H]1CCC2C3CC=C4C[C@@H](O)CC[C@]4(C)C3CC[C@@]21C (stereo partly specified)	-1	-5	7	-1	1	3	x	x	x
O=C(CCl)N(c1ccccc1)C1CCCCC1	-18	97*	61*	110*	-92*	92*	103*	92*	106*
O=C1c2ccc(-c3ccc(F)cc3OCc3ccccc3)cc2S(=O)(=O)c2cccc(C(=O)N3CCCC3)c21	9	44	-1	34	-7	-3	x	x	x
CCOC(=O)c1cn(CC(=O)Nc2ccc(OC)cc2OC)nn1	-12	10	20	11	-3	-5	x	x	x
COc1cc(/C=C2\CC(C(C)(C)C)C/C(=C\c3cc(OC)c(OC)c(OC)c3)C2=O)cc(OC)c1OC (stereo unspecified)	u	u	94*	104*	-8	-10	102*	x	x
COc1cccc(NC(=O)Cc2ccccc2)c1	-21	-102	-303	-249	-1	-8	x	x	x
O=C(CSc1nnc(-c2ccccc2)o1)Nc1ccccc1F	53*	43	49*	39	1	-8	x	66*	61*
NS(=O)(=O)c1ccc(CCN2C(=O)/C(=C\c3ccc(Cl)cc3)SC2=S)cc1	24	18	42*	83*	11	0	103*	x	x
Cc1ccc(C(=O)N/N=C\c2ccc([N+](=O)[O-])s2)cn1	1	-1	63*	27	-7	8	x	56*	56*
COC(=O)c1[nH]c2ccc(Br)cc2c1NC(=O)CN1CCN(C2CCCCC2)CC1	-5	-5	68*	104*	-11	-7	103*	9	104*
O=C(CSc1nnc(-c2ccncc2)o1)Nc1cc(F)ccc1F	-17	-140	-166	-236	15	-4	x	x	x
CN(C)CC(CCC(CN(C)C)C(O)(c1ccccc1)c1ccccc1)C(O)(c1ccccc1)c1ccccc1 (stereo unspecified)	x	x	x	x	x	x	103*	x	x
CSC(=Nc1ccccc1)N=C(SCc1ccccc1)N(C)C	-24	93*	83*	96*	-11	37	x	74*	107*
Cc1c(C(=O)c2ccc(Cl)c(Cl)c2)cnc2cc3c(cc12)OCO3	-16	9	8	1	-4	-11	x	x	x
COc1cc(C(C[N+](=O)[O-])c2c(-c3ccccc3)cc3ccccn23)cc(OC)c1OC (stereo unspecified)	9	18	43*	9	10	-9	x	-38	68*

Compound activity from PubChem BioAssay.
